The sample as a whole holds a higher share of hits than the screen did.
ALOX12 inh – blocks human arachidonate 12S-lipoxygenase. P18054. purified 12hLO, xylenol orange hydroperoxide absorbance. Potency, µM (doses to about 108 µM), inactives show at the highest dose activity change, negative = inhibition, hits mostly inhibitors. actives 1.1% (n = 580,000); note: potency is the fitted concentration of half-maximal effect
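Purified human 12hLO at 150 nM in 25 mM Hepes, 0.01% Triton X-100, pH 7.0, preincubated 15 min at room temperature with compound. Reaction started with 40 uM arachidonic acid, 30 min at room temperature. Hydroperoxide measured by Fe-xylenol orange, 573/405 nm absorbance ratio.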
HT1080 IDH1KD tx – toxicity to HT-1080 IDH1 knockdown cells (counter line); HT-1080 IDH1 knockdown viability, ATP luminescence, 48 h; Potency, µM (titrated, usually from 46.1 µM), without a hit: top-dose activity, negative = toxicity, usual class: cytotoxic; actives 2% (n = 360,000);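 note: potency is the fitted concentration of half-maximal effect; 0% = DMSO wells and -100% = cell-free medium wells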
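HT-1080-IDH1KD cells (IDH1 knocked down), 750/well in RPMI with 5% FBS, treated with compound 48 h at 37 degrees C. Viability by CellTiter-Glo luminescence, normalised to DMSO and no-cell wells; concentration-response curves classed.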
DT40 TDP1 no CPT – qHTS for Inhibitors of human tyrosyl-DNA phosphodiesterase 1 (TDP1): qHTS in cells in absence of CPT. DT40 Tdp1-/- hTDP1 cells, no CPT, ATP luminescence, 48 h. Potency, µM (doses to about 46.2 µM), for inactives: at the highest dose activity change, negative = growth inhibition, most hits filed as inhibitors. actives 15% (n = 420,000); note: potency is the fitted concentration of half-maximal effect; nearly all actives have a fitted effect of over 55% in size
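Compound effects on proliferation are scored in DT40 Tdp1-/-;hTDP1 cells in the absence of CPT. ATP levels (CellTiter-Glo luminescence) are recorded after a ≥48 hr, 37 °C incubation.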
IL1B secr inh – blocks inflammasome-driven IL-1 beta release. activity change, % at 57.5 µM. actives 4.7% (n = 360,000). AID 743279. THP-1 LPS/ATP IL-1B secretion, AlphaLISA, 16 h; hits give low values; in the data active = activity change below about -50%; inconclusive = mostly about -30% to -49%
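Secreted IL-1B measured by AlphaLISA bead assay after 16 h compound exposure of THP-1 cells; compounds (final up to 57.5 uM) added 1 h before LPS (250 ng/mL) and ATP (1.25 mM) stimulation; lower signal means less secretion.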
TDP1 cell CPT – DT40-hTDP1 cell growth loss with CPT | chicken DT40 Tdp1-/-;hTDP1 cells + 20 nM CPT, ATP luminescence, 48 h | Potency, µM (highest dose often 46.2 µM), for inactives: at the highest dose activity change, negative = growth inhibition, usual class: inhibitors | actives 12% (n = 420,000) | AID 686979; note: potency is the fitted concentration of half-maximal effect; nearly all actives have a fitted effect of over 55% in size
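Chicken DT40 Tdp1-/- cells stably complemented with human TDP1 were seeded at 400 cells/well in medium containing 20 nM camptothecin, exposed to pin-transferred compounds, and grown at 37 °C for at least 48 hr. Viability was read as ATP luminescence.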
HT1080NT lethal – kills 2HG-producing HT-1080-NT fibrosarcoma cells. actives 1.6% (n = 360,000). Potency, µM (series often up to 46.1 µM), for the others: at the highest dose activity, negative = less viability, most hits filed as cytotoxic. HT-1080-NT fibrosarcoma viability, CellTiter-Glo ATP luminescence, 48 h;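 note: NT is the 2HG producing partner of a matched IDH1 knockdown line; potency is the fitted concentration of half-maximal effect; 0% = DMSO-treated cells and -100% = media-only wells without cells; nearly all actives have a fitted effect of over 55% in size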
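750 cells/well, RPMI + 5% FBS; 2 h settle, compound pin-transfer, 48 h at 37 degrees C. CellTiter-Glo 10 min RT, luminescence. Normalized to DMSO and media-only wells.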
* marks the source's active call; other numbers are inactive results; i = inactive; ? = inconclusive; · = no result shown; [ ] = remark or other dose. Unless noted, calls come from the whole dose curve; as a rule, active = well fitted curve in the direction sought with a large enough effect; inconclusive = small, poorly fitted or top-dose-only effect, or another doubt; inactive = no such curve, though single readings can be large; an effect the other way counts as inactive or inconclusive. Unless noted, % is set by controls: 0 for no effect and ±100 for the full control effect.

SMILES	ALOX12 inh	HT1080 IDH1KD tx	DT40 TDP1 no CPT	IL1B secr inh	TDP1 cell CPT	HT1080NT lethal
CCCc1[nH]nc2c1C(c1ccccc1OCC)C(C#N)=C(N)O2 (stereo not drawn)	38%	-9%	-10%	?	?	-3%
CC(C)(C)[C@H]1COC(=O)[C@H](NC(=O)OCC2c3ccccc3-c3ccccc32)C/C=C\C[C@@H](CC(=O)N(CCO)Cc2ccccc2)C(=O)N1	?	-17%	23µM*	-27	9.2µM*	?
CC(C)(C)c1ccc(C(=O)N2CCN(c3nc4ccccc4o3)CC2)cc1	8%	17%	6.5µM*	16	9.2µM*	8%
OC(c1ccccc1)c1ncc(-c2ccc(Cl)cc2)[nH]1 (stereo not drawn)	2%	0%	-10%	19	-3%	21%
CCOc1ccccc1C(=O)NC1CCN(CC(=O)Nc2cc(OC)ccc2OC)CC1	21%	3%	16µM*	4	21µM*	12%
CCOc1ccccc1C1NC(=O)N(CC(=O)Nc2cc(Cl)ccc2OC)C2=C1C(=O)OC2 (stereo not drawn)	28%	·	·	·	·	·
O=C(C1CCC(Cn2c(=S)[nH]c3ccccc3c2=O)CC1)N1CCN(c2ccccc2)CC1 (stereo not drawn)	5%	-26%	?	9	?	-3%
O=C(Nc1nnc(-c2ccco2)o1)c1ccc(Cl)s1	i	?	16µM*	4	21µM*	-24%
CC(=O)c1ccc(N2CCN(C(=O)Nc3ccc(F)cc3F)CC2)cc1	-6%	5%	-22%	-10	?	16%
O=C(NCCc1ccccc1)c1nn(-c2ccccc2Cl)nc1CO	-20%	·	13µM*	·	12µM*	·
CCSc1nnc2c(n1)OC(c1ccc(C)cc1)N(C(C)=O)c1ccccc1-2 (stereo not drawn)	0%	·	?	·	?	·
Cc1cccc(NC(=O)c2ccc3c(c2)CCC3)c1	3%	·	·	·	·	·
CCOC(=O)C1CCN(c2nc3cc(OC)ccc3cc2C#N)CC1	-12%	2%	-14%	9	-17%	7%
Cc1onc(-c2ccccc2Cl)c1C(=O)N1CCCCCC1	-44%	-8%	-22%	4	-2%	15%
CS(=O)(=O)N(CC(=O)Nc1ccc(Br)cc1)C1CCCCC1	0%	?	23µM*	-4	?	?
Cc1nc2c(cnn2-c2ccccc2Cl)c(=O)n1-c1ccc(N2CCC(C)CC2)cc1	98%	-27%	?	?	16µM*	-10%
O=C(Nc1ccc(C(=O)N2CCCCC2)cc1)c1ccc([N+](=O)[O-])cc1	i	5%	?	-11	-1%	7%
COc1ccc(S(=O)(=O)Nc2cc3c(cc2C(C)=O)OCO3)cc1	0%	18µM*	4.6µM*	21	10µM*	?
CN1CCC(=NNc2ncnc3sc4c(c23)CCCC4)CC1	18%	-12%	21µM*	-7	16µM*	-3%
CN(C)C(=O)n1nnnc1Cc1ccc(-c2ccccc2)cc1	0%	·	·	·	·	·
Cc1ccc(C(=O)Nc2ccc(F)cc2)cc1S(=O)(=O)N1CCOCC1	-22%	·	?	·	?	·
CCOc1ccccc1CN1CCN(Cc2[nH]c3ccccc3c2C)CC1CCO (stereo not drawn)	-26%	?	15µM*	-9	?	-17%
CN(CC1CCOCC1)C(=O)c1cccc(Cl)c1	47%	·	·	·	·	·
COc1ccc(OC)c(NC(=S)NCCSc2ccc(C)cc2)c1	?	0%	16µM*	-10	?	5%

Screening results from PubChem.
